# Source: PubChem (National Center for Advancing Translational Sciences (NCATS))
# Shown are actives, neighbours in structure and some others; about 12% of the full set was active somewhere.
# Sm TGR block – blocks Schistosoma mansoni thioredoxin glutathione reductase; Q962Y6; purified TGR, DTNB reduction, TNB absorbance 405 nm; 360,000 compounds, 3% hits; Potency, µM (series often up to 114 µM), actives largely listed as inhibitors; active = well fitted inhibition curve with a large enough effect; inconclusive = small, poorly fitted or top-dose-only effect; inactive = no such curve, though single readings can be large or run the other way; note: nearly all actives have a fitted effect of over 60% in size
#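 Kinetic colorimetric format: TGR-catalysed, NADPH-driven DTNB reduction monitored via TNB absorbance. Enzyme dispensed at 20 nM; compound exposure 15 min at room temperature before reaction start.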
# FMDV inh – antivirals against foot and mouth disease virus; 410,000 compounds, 1.2% hits; Potency, µM (highest dose often 57.9 µM), usual class: inhibitors; FMDV antiviral cell-based qHTS; calls by dose curve; tested in HEK293T cells; note: read-out not given here; nearly all actives have a fitted effect of over 45% in size
# Shiga inhibitor – Shiga toxin inhibition | Vero cells, Shiga toxin protein synthesis inhibition reporter | inhibition, % at 38.7 µM | 290,000 compounds, 9.2% hits | AID 2315; in the data active = inhibition mostly above about 28%, no sharp cut-off; inactive = mostly below about 43%
# Cycloheximide cs – affects cycloheximide protein synthesis inhibition readout, counter-screen | max response, % | 300,000 compounds, 12% hits | cell reporter, cycloheximide protein synthesis inhibition counterscreen; in the data active = max response mostly above about 13%, no sharp cut-off; inactive = mostly below about 14%; note: read at 38.3 µM for the half of the compounds with a filed dose
# A number is an active result; 0 = inactive; ? = inconclusive; - = no result shown; + = active, no number.
SMILES,Sm TGR block,FMDV inh,Shiga inhibitor,Cycloheximide cs
Cc1ccc(C(=O)N2CCc3cc(CNC(=O)COc4ccccc4)ccc32)cc1,?,0,-,-
O=C(Nc1ccc([N+](=O)[O-])cc1)c1cc2ccccc2nc1Cl,0,0,0,20
CC(=O)c1ccc(NC(=O)CC2Nc3cccc4cccc(c34)NC2=O)cc1 (stereo not given),18µM,0,0,0
COc1cccc(COC(=O)Nc2ccccc2F)c1,0,0,117,29
CC1CN(C(=O)c2cc3cc(Cl)ccc3[nH]2)CC(C)O1 (stereo not given),0,0,0,0
COC(=O)c1ccc(NC(=O)Nc2ccccc2F)cc1,-,0,115,40
O=C(NCCc1ccc2c(c1)OCCO2)c1cccc(F)c1,0,0,43,51
CCOc1ccccc1C(=O)Nc1nnc(CC)s1,0,0,25,14
CC1CCN(S(=O)(=O)c2ccc3c(ccc(=O)n3CC(=O)NCc3ccccc3Cl)c2)CC1,0,0,-,-
Cc1cc(=O)oc2cc(OCC(=O)NCCCN3CCOCC3)ccc12,0,0,0,0
Cc1ccc(NC(=S)NCCc2c[nH]c3ccccc23)cc1,0,0,0,15
O=C(NC(=S)Nc1ccc(Br)cc1)C1CCC1,0,0,102.4,47.1
COc1ccc(OC)c(C2c3c(oc4ccc(C)cc4c3=O)C(=O)N2CCCN(C)C)c1 (stereo not given),0,0,-,-
CC(=O)c1ccc(NC(=O)N2CCc3ccccc3C2)cc1,0,0,109.1,29.2
COc1cccc(S(=O)(=O)NCc2ccc(C(=O)Nc3ccc(Cl)cc3)cc2)c1,0,?,0,0
O=C(COc1ccccc1F)NCCc1ccc2c(c1)OCCO2,-,0,-,-
COc1cc(NC(=O)Cn2c(C)cc(C)c(C#N)c2=O)cc(OC)c1,0,0,-,-
O=C(Nc1ccc(-n2cccc2)cc1)C1CC1,0,0,0,23
COc1ccc(NC(=O)C(=S)N2CCCC2)cc1,0,0,0,30.3
CCOC(=O)c1ccc(COc2ccc(C(C)C)cc2)o1,0,0,102,73
COCCN1C=C2C(=O)C(C)(OC(=O)C3CCCC3)C(=O)C(c3ccccc3)=C2C=C1CCCC(=O)OC (stereo not given),14µM,0,0,0
Cc1ccc(C(=O)Nc2cccc(-c3nc(CNC(=O)C4(C)CC4)c(C)o3)c2)s1,-,0,-,-
NC(Cc1ccc(O)c(O)c1)C(=O)O (stereo not given),-,0,-,-
COc1cccc(C(=O)Nc2cccc(NC(=O)c3ccc(Cl)cc3Cl)c2)c1,0,0,-,-
CCn1c(C)nc2cc(C(=O)NNC(=S)Nc3ccc(F)cc3)ccc21,0,0,58,31
SMILES,Sm TGR block,FMDV inh,Shiga inhibitor,Cycloheximide cs
COc1cc(C(=O)Nc2nc3ccc(C)cc3s2)ccc1OCc1c(C)noc1C,0,?,76,62
Cc1ccccc1OCc1ccc(C(=O)N2CCOCC2)o1,0,0,0,0
Cc1ccc(NC(=O)/C(C#N)=C(\N)C(Cl)(Cl)Cl)nc1,?,0,76,38
Fc1cccc(NC(=S)NC2CCCCCCC2)c1,0,0,75,35
CCCc1ccc(OCc2ccc(C(=O)N3CCCC3)o2)cc1,0,0,149,22
CCc1ccccc1N(CC)C(=O)C(=O)Nc1ccc2nc3n(c(=O)c2c1)CCCCC3,0,0,-,-
O=C(CCc1nnc(-c2ccccc2)o1)NC1CCCCC1,0,0,64,44
Cc1ccc(NC(=O)Nc2ccccc2)nc1,-,0,-,-
COc1cc2oc(=O)cc(-c3ccc(-c4ccc(N(C)C)cc4)cc3)c2c(OC)c1OC,-,0,+,64
CCOC(=O)c1ncc2[nH]c3ccc(OCc4ccccc4)cc3c2c1COC,-,16µM,0,0
COC(OC)C1Nc2ccccc2C(=O)N1c1ccc(F)cc1 (stereo not given),0,0,-,-
CCOc1ccc(OCc2ccc(C(=O)OCc3ccccn3)o2)cc1,0,0,143,63
CCOc1cccc2cc(S(=O)(=O)c3ccccc3F)c(=O)oc12,0,0,-,-
CCc1ccc(NC(=O)CN(c2ccc(Cl)cc2)S(=O)(=O)c2ccsc2C(=O)OC)cc1,0,0,-,-
COc1ccc(OCc2cc(C(=O)NCC3CCCCO3)no2)c(Cl)c1 (stereo not given),0,0,74,46
Cc1ccc(NC(=O)NC(=O)N(C(C)C)S(C)(=O)=O)nc1,0,0,0,14
COc1cc2c(cc1OC)C(COc1cc(C)cc(C)c1)N(C(=O)C(C)(C)C)CC2 (stereo not given),0,0,-,-
O=C(Cn1c(=O)c2sccc2n(CC(=O)Nc2ccc(Cl)cc2Cl)c1=O)NCCc1ccccc1,0,0,-,-
CCCCN1c2ccccc2N(CCCO)c2cc(C)nnc21,0,0,0,14
CC(C)CC(=O)Nc1nnc(S(=O)(=O)N(C)Cc2ccc(Cl)cc2)s1,0,0,-,-
O=C(CCc1nnc(-c2ccsc2)o1)N1CCc2c(Cl)cccc2C1,0,0,104,30
O=C(NCc1cccs1)Nc1cccs1,0,0,33.4,38.1
Cc1ccc(NC(=O)c2cccnc2C(=O)O)nc1,0,0,0,0
COc1ccc(/C=N/Nc2nonc2N)cc1OC,0,0,0,0
CCNS(=O)(=O)c1ccc(CCC(=O)Nc2ccc3c(c2)OCO3)cc1,0,0,0,0
SMILES,Sm TGR block,FMDV inh,Shiga inhibitor,Cycloheximide cs
CCOCCCNC(=O)c1cnc2sc(N3CCCCCC3)nn2c1=O,0,0,-,-
CCCc1c(C(=O)Nc2ccc(F)cc2C)cnn1-c1ccccc1,0,0,0,0
Cc1ccccc1C(=O)Nc1ccc2c(c1)OCO2,0,0,0,30
CC1(C)Cc2c(cnn2-c2ccc(F)cc2)C(NC(=O)c2ccco2)C1 (stereo not given),0,0,22,0
COc1ccc(C=C2c3ccccc3C(=O)c3ccccc32)cc1O,-,-,0,0
O=C(Nc1ccc(S(=O)(=O)NCc2ccccc2)cc1)Nc1ccc2c(c1)OCO2,0,0,81,28
CC(C)(C)SCCNC(=O)c1ccc(CN2CCc3ccccc3C2)cc1,0,0,53.5,44.0
CN1c2ccc(Cl)cc2-c2nc(SCC(=O)NCc3ccccc3)ncc2S1(=O)=O,0,0,-,-
Cc1cc(NC(=O)c2cc(-c3ccc(OC(C)C)cc3)nc3ccccc23)no1,0,0,0,20
FC(F)(F)c1ccc(NC(=S)NC2CCCCC2)cc1,0,0,82,44
COC(=O)CCCC1=CC2=C(c3ccccc3)C(=O)C(C)(OC(=O)C3CCCC3)C(=O)C2=CN1CC1CC1 (stereo not given),28µM,0,0,0
Cc1ccc(CNC(=O)c2nc(-c3ccc(Cl)cc3)n3c2CCCCC3)cc1,0,0,-,-
CC(C)c1ccc(/C=C/C(=O)O)cc1,0,0,0,0
COCCSc1ccccc1C(=O)Nc1ccc2c(c1)OCCO2,0,0,0,0
CN(C)CCCOC(=O)c1cc2ccccc2o1,?,0,0,0
Cc1cccc(NC(=O)c2ccccc2NC(=O)C2CCCCC2)c1C,13µM,-,0,0
CCOc1ccc(-c2cc(C(=O)NCCCN3CCOCC3)c3ccccc3n2)cc1,0,0,0,23
